Screens: PubChem BioAssay, National Center for Advancing Translational Sciences (NCATS)
HCMV inh: human cytomegalovirus inhibition. 410,000 tested, 4.5% active. activity change, negative = inhibition, % at 57.5 µM. AID 1259415. HFF cells, HCMV-luciferase reporter, 72 h; active compounds read low; in the data active = activity change below about -60%; inconclusive = no clear call, values can overlap the other calls; inactive = above about -39%
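Two compound doses tested in HFFs infected with HCMV-luciferase, MOI 1 PFU/cell, 72 h at 37C. Lysate luminescence read with OneGlo; data normalized against buffer-only and 10uM Salinomycin inhibitor controls.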
FMDV antiviral: blocks foot and mouth disease virus | FMDV antiviral cell-based qHTS | Potency, µM (doses to about 57.9 µM), inactives show top-dose activity change, negative = inhibition, most hits filed as inhibitors | 410,000 tested, 1.2% active; calls by dose curve; tested in HEK293T cells; note: read-out not given here; potency is the fitted concentration of half-maximal effect; nearly all actives have a fitted effect of over 45% in size
Lassa entry inh: Lassa virus entry inhibition; Lassa virus pseudotype entry inhibition, cell reporter; Potency, µM (doses to about 37.9 µM), for the others: at the highest dose activity change, negative = inhibition, actives largely listed as inhibitors; 300,000 tested, 1.2% active; AID 540256; calls by dose curve; tested in HEK293 cells; note: potency is the fitted concentration of half-maximal effect; nearly all actives have a fitted effect of over 50% in size
MARV entry inh: blocks Marburg virus binding to or entry into cells; 300,000 tested, 1.8% active; Marburg virus pseudotyped entry inhibition, cell reporter; Potency, µM (highest dose often 37.8 µM), inactives show at the top dose activity change, negative = inhibition, most hits filed as inhibitors; calls by dose curve; tested in HEK293 cells; note: potency is the fitted concentration of half-maximal effect
* hit, by the source's call; ? = inconclusive; . = not tested or not shown; ! = not confirmed by another sample; [ ] = remark or other dose. Compounds with a hit are over-represented: about 6.2% of the library has one in this group of screens. % is set by controls: 0 for no effect and ±100 for the full control effect.

SMILES	HCMV inh	FMDV antiviral	Lassa entry inh	MARV entry inh
C[n+]1ccccc1/C=C1\Sc2ccccc2N1CCO	?	-13%	?	-24%
CC(C)(C)OC(=O)N(CCc1ccccc1)Cc1ccc(OCc2cccc(NC(=O)/C=C/c3ccccc3)c2)cc1	62	23%	.	.
CCOC(=O)c1ccc(NS(=O)(=O)c2ccc3c(c2)OCCO3)cc1	-13	-4%	0%[46.1 µM]	?
Cc1ccc(-c2nc(N)nc(N)n2)c(C)c1	-95*	-3%	.	.
CC(=O)Nc1ccc(NC(=O)Cn2c(=O)n(-c3ccccc3)c(=O)c3oc4ccccc4c32)cc1	0	-11%	-1%	?
Cc1cc(C(C)(C)C)oc1C(=O)N1CCN(C(=O)c2oc(C(C)(C)C)cc2C)CC1	-66*	?	.	3%
CC(C)[C@H](NC(=O)CNC(=O)OC(C)(C)C)C(=O)N[C@H](C=O)C(C)C	.	-3%	.	.
CCOC(=O)N1CCN(C(=O)c2ccc(-c3ccccc3OC)nc2N2CCC(N3CCCC(CO)C3)CC2)CC1 (stereo unspecified)	.	-1%	.	.
CC(=O)c1ccc(NC(=O)COCc2cc(-c3ccc(F)cc3)on2)cc1	-11	-13%	15%[46.1 µM]	.
CCNC(=O)C1(C)CCCN(C(=O)c2oc3ccccc3c2C)C1 (stereo unspecified)	35	1%	.	.
COC(=O)[C@@H]1[C@@H](CO)[C@@H]2Cn3c(ccc(Br)c3=O)[C@@H]2N1C(=O)Cc1cccnc1	-5	.	.	.
O=C(COc1ccccc1Cl)OCc1cc(=O)n2nc(-c3cccs3)sc2n1	20	10%	-17%[46.1 µM]	.
COc1ccc(NC(=O)CSC2=Nc3ccccc3C3=NC(CCC(=O)NCc4cccs4)C(=O)N23)cc1 (stereo unspecified)	-73*	-27%	5%[46.1 µM]	.
COc1cccc2c1O/C(=N\O)C(C(=O)Nc1ccc(C)cc1)C2 (stereo unspecified)	-60*	6%	.	.
CCC[C@H]1[C@@H](NS(=O)(=O)c2ccc3ccccc3c2)CC[C@@]23CCCN2C(=O)CCC[C@@H]13	-14	.	.	.
O=C(Nc1cccc(Cl)c1)Nc1ccc2nc(-c3ccc(F)c(Cl)c3)nn2c1	80	.	.	.
O=C(CCCc1ccccc1)Nc1cccc(C(=O)O)c1	41	14µM*	?	2.5µM*
Cc1oc(-c2cccc(Cl)c2)nc1CN1CCC(C(=O)NC(C)c2ccccc2)CC1 (stereo unspecified)	-12	35µM*	21%[46.1 µM]	8%[46.1 µM]
CCOC(=O)c1cccc(NC(=O)C2CCN(S(=O)(=O)c3ccc4c(c3)oc(=O)n4C)CC2)c1	-103*	-15%	-5%[46.1 µM]	-21%[46.1 µM]
COc1ccc(CN(C)CC2CCCN(CCc3ccc(Cl)cc3)C2)cc1OC (stereo unspecified)	43	-15%	?	2.2µM*
COc1ccccc1N(C)S(=O)(=O)c1ccc(C(=O)OCC(=O)NCCC2=CCCCC2)cc1	-62*	-11%	-11%	?
COc1cc(/C=N/NC(=O)c2cc(-c3ccccc3)sc2N)cc(OC)c1OC	21	-25%	16µM*	?
CN(C)c1nc(Nc2ccccc2)nc(N(C)C)n1	50	-1%	22%	3.5µM*
COc1cccc(CNC(=O)c2c(OC)cc(=O)n3c2CCN(C(=O)c2ccc(C)nc2)CC3)c1	.	-12%	.	.
CCOC(=O)c1cccc(NC(=O)/C=C/c2ccc3c(c2)OCO3)c1	-11	40µM*	?	?
SMILES	HCMV inh	FMDV antiviral	Lassa entry inh	MARV entry inh
COc1ccc(NC(=O)c2ccc3oc(=O)c(S(=O)(=O)c4ccc(F)cc4)cc3c2)cc1OC	7	?	-3%[46.1 µM]	-14%[46.1 µM]
Cc1cc(C(=O)Nc2c(C)nn(Cc3c(Cl)cccc3Cl)c2C)no1	-62*	-10%	5.8µM*	2.6µM*
COc1ccccc1[C@H]1/C(=C(\O)c2ccc(C)cc2)C(=O)C(=O)N1CCN1CCOCC1	.	.	.	15%
Cc1nc2ccc(C(=O)N3CCOc4ccc(CN5CCOCC5)cc4C3)cc2nc1C	.	1%	.	.
CCOCCCNC(=O)/C(C#N)=C/c1ccc(Cl)c([N+](=O)[O-])c1	-102*	?	2%	?
COc1ccc(CCN(C)CCc2ccc(OC)c(OC)c2)cc1OC	-7	-18%	-22%	5µM*!
CCCCNc1nc(=S)n(-c2ccccc2)c(C)c1C(C)=O	-99*	-18%	-22%[46.1 µM]	?
NC(CSC1(c2ccc(F)cc2)c2ccccc2-c2ccccc21)C(=O)O (stereo unspecified)	-68*	-20%	.	.
Cn1c(SSc2ccc(-c3cccnc3)n2C)ccc1-c1cccnc1	-37	?	?	13µM*
CCC(NC(=O)Nc1nnc(C(F)(F)F)s1)(C(F)(F)F)C(F)(F)F	-105*	?	7.1µM*	2.5µM*
C=C(C)C[C@@]1(c2ccccc2)Oc2ccccc2C2=NCCN=C21	.	.	.	-21%[14.2 µM]
COc1ccc(-n2c(C)c(C)c3c(N)ncnc32)cc1	-77*	17%	6%[46.1 µM]	-1%[46.1 µM]
CS(=O)(=O)Nc1cccc(C2=NN(C(=O)CCC(=O)O)C(c3cccs3)C2)c1 (stereo unspecified)	-16	-5%	.	.
COc1ccc2c(c1)c(CC(=O)OCC(N)=O)c(C)n2C(=O)c1ccc(Cl)cc1	?	-22%	.	.
Cc1ccccc1-n1c(=O)/c(=C/c2ccco2)s/c1=C(/C#N)C(=O)Nc1ccccc1	.	.	.	-28%
N=c1ccn(Cc2ccc(Cl)c(Cl)c2)cc1	-97*	?	-29%	?
O=S(=O)(Nc1nccs1)c1ccc(Br)cc1	7	42%	11%	5%[46.1 µM]
Cc1ccc(C)c(-n2cc(CNCCCn3cccn3)c(-c3ccccc3)n2)c1	-65*	-17%	?	10µM*
CC1=C(C)C(=O)C(CCCCC#CCCCC#CCO)=C(C)C1=O	.	22µM*	21µM*	?
Cc1ccc2nc3n(c(=O)c2c1)-c1ccccc1C(=O)NC3CC(C)C (stereo unspecified)	-14	.	.	.
Cc1c(F)cccc1NC(=O)CCCCCC1NC(=O)NC1C (stereo unspecified)	-71*	44%	17%	20%
Oc1ccc(C[C@H]2CNC(=S)N2CC2CCCN2C[C@H](Cc2ccc(O)cc2)N2C[C@H](Cc3ccc(O)cc3)N(CC3CCCCC3)C2=S)cc1 (stereo partly specified)	-93*	?	.	.
Cc1ccc(CCNc2ccc3ccccc3c2)cn1	-63*	7%	?	?
O=C(N/N=C/C(Br)=C/c1ccccc1)c1cnccn1	-61*	25%	?	?
O=C1CN=C(c2ccc(Br)cc2)c2c(sc3c2CCCC3)N1CCN1CCCCC1	-97*	?	.	.
SMILES	HCMV inh	FMDV antiviral	Lassa entry inh	MARV entry inh
COc1ccc2c(c1)c(C(C)=O)c(C)n2-c1ccccc1	-1	.	4%	3%
CN(C)c1ccc(NC2=C(Cl)C(=O)c3ccccc3C2=O)cc1	-97*	?	?	?
COc1cccc2c(Cl)c(CC=C(Cl)Cl)c(C)nc12	-28	?	10%	2%
CS(=O)(=O)c1ccc(C(=O)OCC(=O)NC(=O)C2COc3ccccc3O2)cc1[N+](=O)[O-] (stereo unspecified)	27	0%	-12%	-26%
Cc1ccc(-n2ncc3c(Nc4cccc(C(F)(F)F)c4)ncnc32)cc1C	-65*	-5%	?	.
Cn1c(N)c(C(=O)CCl)c(=O)n(Cc2ccccc2)c1=O	-22	28µM*	-1%	4%
